Here are results for 14 compounds from PubChem BioAssay (NCI).

Compounds without any hit were thinned out: in the full panel of roughly 83,000, 20% have a hit.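 Treatment: one concentration, 48 hours, 96-well format. Scoring: percent growth, with anything below 10 considered active.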 Unmarked numbers belong to inactive results. Calls of active or inactive are those of the source.

Experiment in all cases: NCI-60 one-dose screen, 48 h (100 = growth as untreated, 0 = no growth, -100 = all killed)
Common to all, as to settings: 10 µM unless noted

Assay [1] concerns SR leukemia.
The subject of assay [2] is RPMI-8226 leukemia.
Assay [3] concerns OVCAR-8 ovarian.
Assay [4] has as its system OVCAR-5 ovarian.
Assay [5] has as its system OVCAR-4 ovarian.
Assay [6] deals with SK-OV-3 ovarian.
Assay [7] deals with IGROV1 ovarian.
Assay [8] has as its system OVCAR-3 ovarian.
Assay [9] deals with NCI/ADR-RES ovarian.
Assay [10] has as its system HS 578T breast.

Consider `CCOC(=O)c1nc2c3ccccc3ccn2c1C(=O)OCC`, for which the growth in [1] was 103%; in assay [2], 96.4%; in [3], 111%; in assay [4], 98%; in [5], 107%; in [6], 109%. For the same compound, the growth was 96.5% in [7], 106% in [8] and 96% in [9].

As to `N#CC(C#N)=Cc1cc2ccccc2nc1Oc1ccc(C(F)(F)F)cc1`, the growth in assay [1] was 30.8%; in assay [2], 3.66% (active); in assay [3], 92.5%; in assay [4], 102%; in [5], 99.7%; in assay [6], 88.6%. Also, the growth is 79.3% in [7], 101% in assay [8], 96.9% in [10] and 92.5% in assay [9].

Consider `COc1cc2c(=O)n(CCN(C)C)c3c4cc5c(cc4ccc3c2cc1OC)OCO5`, for which the growth is 2.29% (active) in assay [1]; -27.7% (active) in assay [2]; 11.4% in assay [3]; -17.5% (active) in assay [4]; 5.11% (active) in assay [5]; -5.08% (active) in assay [6]. Also, the growth in assay [7] was -16% (active); in [8] it was -41.9% (active); in assay [10], 9.24% (active); in assay [9], 2.87% (active).

Turning to `CCOC(=O)c1cc(C#N)n2ccc3ccccc3c12`, the growth in [1] was 115%; in assay [2] it was 111%; in [3] it was 100%; in assay [4], 94.2%; in assay [5] it was 95.3%; in [6], 36.5%. The figures for the growth in [7], in assay [10] and in assay [9] were 99.7%, 112% and 102%, respectively.

Turning to `O=S(=O)(NCCCNc1nccc(-c2c(-c3cccc(F)c3)nc3sccn23)n1)c1cccc(F)c1`, the growth is 64.9% in assay [1]; 28% in assay [2]; 18.4% in [3]; 110% in assay [4]; 26.8% in assay [5]; 66% in assay [6]. The figures for the growth in [7], in assay [10] and in [9] were 18.9%, 63.7% and 17.6%, respectively.

Take `OCc1cnccc1NCCCCOc1ccc(Oc2ccccc2)cc1`: the growth in [1] was 31.7%; in assay [2], 24.7%; in assay [3], 65.1%; in assay [4], 84.1%; in assay [5], 63.2%; in assay [6] it was 87.2%. Also, the growth in [7] was 72.7%; in [8], 66.6%; in [10] it was 59.6%; in assay [9] it was 65.8%.

For `COc1ccc(C(=O)Nc2cccc(C3CCc4c(cc(OC)c(OC)c4OC)O3)c2)cc1` (stereo not given), the growth in assay [1] was 21.6%; in assay [2], 23.9%; in [3] it was 55.6%; in assay [4] it was 91.1%; in assay [5], 47.4%; in assay [6] it was 51.6%. Further, the growth is 52% in assay [7], 38.9% in [10] and 38.5% in [9].

As to `O=C(CSc1nc2sc3c(c2c(=O)n1-c1ccc(Cl)cc1)CCCC3)Nc1nc(-c2cccc(Br)c2)cs1`, the growth was 80.6% in assay [1]; 96.4% in assay [2]; 68.1% in [3]; 75.7% in assay [4]; 72.9% in [5]; 94.2% in assay [6]. Further, the growth is 72.6% in assay [7], 89% in assay [8], 72.6% in [10] and 80.5% in assay [9].

With `Cc1ccc(-n2cc(-c3ccccc3)c3c2N=NN2CCN=C32)cc1`, the growth was 86% in assay [1]; 93.4% in [2]; 107% in assay [3]; 101% in [4]; 104% in [6]; 88.5% in [7]. The growth in assay [8] is 106%; in [10] it was 100%; in [9], 102%.

For `N/C(=N\C(N)=N\c1nc2ccccc2s1)c1ccnc(Br)c1`, the growth in assay [1] is 25%; in [2], 23.6%; in assay [3], 33.8%; in [4], 89.4%; in assay [6], 29.6%; in assay [7], 25.8%. Also, the growth in assay [8] is 9.06% (active); in assay [10], 19.3%; in assay [9], 20.1%.

`NC1[C@H](c2c[nH]c3ccccc23)c2c([nH]c3ccccc23)[C@H]1c1c[nH]c2ccccc12` (stereo not given in full): the growth was 81.7% in assay [1]; 77.7% in assay [2]; 99.8% in assay [3]; 92.7% in assay [4]; 115% in assay [6]; 63.9% in assay [7]. In addition, the figures for the growth in assay [8], in assay [10] and in assay [9] were 78.2%, 83.8% and 81.7%, respectively.

Turning to `O=C(Cn1c[n+](CC(=O)c2ccc(-c3ccccc3)cc2)c2ccccc21)Nc1cccc2cccnc12`, the growth was -17.1% (active) in assay [1]; -30.2% (active) in assay [2]; 20% in assay [3]; 62.8% in assay [4]; 10.3% in [5]; 50.5% in assay [6]. Further, the growth in [7] was -38.2% (active); in assay [10] it was 33.5%; in assay [9] it was 96.7%.

`CCCCCCCCO/N=C\c1c2c(O)c3c(O)c(C)c4c(c3c1O)C(=O)C(C)(O/C=C\C(OC)C(C)C(OC(C)=O)C(C)C(O)C(C)C(O)C(C)/C=C\C=C(\C)C(=O)N2)O4` (stereo not given): the growth in assay [1] is 6.26% (active); in [2] it was 9.95% (active); in assay [3], 24%; in [4], 48.8%; in [6], 30.5%; in [7], 23.4%. Further, the growth in [8] is 22.2%; in assay [10] it was -2.52% (active); in assay [9] it was 32.1%.

As for `N#Cc1c(NCc2ccccc2I)sc2c1CCCCC2`, the growth was 93.8% in assay [1]; 91.9% in [2]; 88.8% in [3]; 96.3% in [4]; 97.8% in assay [6]; 71.9% in assay [7]. Moreover, the growth in [8] was 104%; in [10] it was 93.3%; in assay [9], 89.7%.
